SMN2 splice up = increases expression of the SMN2 splice variant; HEK293 SMN2-luciferase splicing reporter, luminescence, 30-36 h; Potency, µM (titrated, usually from 46.1 µM), most hits filed as activators; 210,000 tested, 2.8% active; AID 1458; also: nearly all actives have a fitted effect of over 55% in size
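HEK293 cells carry an SMN2 minigene-luciferase reporter in which exon 7 inclusion puts luciferase in frame. Cells were seeded at 2000 cells/well, attached for 10-12 hours, then exposed to compounds for 30-36 hours at 37C before ONE-Glo luminescence.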
FLuc counter = inhibits or activates purified firefly luciferase, miR-21 counter-screen; P08659; purified FLuc, Km substrates, luminescence inhibition; Potency, µM (highest dose often 57.5 µM), usual class: inhibitors; 360,000 tested, 6.9% active; also: nearly all actives have a fitted effect of over 55% in size
Target sequence (P08659 whole entry, looked up): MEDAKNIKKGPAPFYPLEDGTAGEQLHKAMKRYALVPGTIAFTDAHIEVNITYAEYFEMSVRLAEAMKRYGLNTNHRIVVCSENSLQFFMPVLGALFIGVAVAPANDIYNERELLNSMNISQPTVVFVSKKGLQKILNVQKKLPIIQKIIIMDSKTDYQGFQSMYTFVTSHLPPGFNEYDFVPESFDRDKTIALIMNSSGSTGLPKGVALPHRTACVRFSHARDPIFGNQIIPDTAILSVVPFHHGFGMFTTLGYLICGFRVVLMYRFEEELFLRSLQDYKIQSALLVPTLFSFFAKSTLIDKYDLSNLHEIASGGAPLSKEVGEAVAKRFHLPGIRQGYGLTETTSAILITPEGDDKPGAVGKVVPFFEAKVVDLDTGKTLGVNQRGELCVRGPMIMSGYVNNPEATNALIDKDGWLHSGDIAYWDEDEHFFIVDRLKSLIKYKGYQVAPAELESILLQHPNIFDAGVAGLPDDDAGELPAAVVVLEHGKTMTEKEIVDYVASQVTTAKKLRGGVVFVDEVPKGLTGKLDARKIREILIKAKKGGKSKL
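Purified P. pyralis luciferase (10nM final) with 10uM D-luciferin and 10uM ATP (Km levels) in 50mM Tris acetate pH 7.5, 10mM Mg acetate, 0.01% Tween-20, 0.05% BSA; qHTS 6-point titration, ~60 µM downward; luminescence read.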
NPC1 promoter act = activators of NPC1 promoter; Huh7 NPC1 promoter luciferase reporter, 24 h; Potency, µM (doses to about 9.22 µM), actives largely listed as activators; 320,000 tested, 2.4% active; AID 485313; also: nearly all actives have a fitted effect of over 60% in size
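Readout is luciferase luminescence, reflecting NPC1 promoter activation in stably transfected Huh7 cells after 24 h compound exposure at 37 °C in reduced-serum medium with 10% FBS.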
ELG1 genotox = induces genotoxicity in HEK293T cells with luciferase-tagged ELG1. 330,000 tested, 1.3% active. AID 504466. Potency, µM (highest dose often 46 µM), usual class: activators. HEK293T ELG1-luciferase reporter, luminescence, 16 h; also: nearly all actives have a fitted effect of over 60% in size
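ELG1-luciferase HEK293T cells, 2,000/well; compound pinned in; 16 hr, 37 °C, 5% CO2; ONE-Glo, 30 min RT; luminescence on CCD imager.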
Rab9 prom act = activators of Rab9 promoter. Huh7 Rab9 promoter-luciferase reporter, luminescence, 24 h. Potency, µM (doses to about 9.22 µM), most hits filed as activators. 320,000 tested, 2.8% active. AID 485297; also: nearly all actives have a fitted effect of over 60% in size
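Huh7 cells stably carrying a Rab9 promoter-luciferase reporter, 1500 cells per well in OP-MEM I with 10% FBS, treated with compound 24 hours at 37C. Luciferase activity read by luminescence after 10 minutes with Amplite reagent.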
Hits are given with their value; – = inactive; ? = inconclusive; · = no result given. This is a sample that favours compounds with a hit; in the whole collection about 7.5% have one here. Calls follow the shape of the dose curve; as a rule, active = well fitted curve in the direction sought with a large enough effect; inconclusive = small, poorly fitted or top-dose-only effect, or another doubt; inactive = no such curve, though single readings can be large; an effect the other way counts as inactive or inconclusive.

SMILES | SMN2 splice up | FLuc counter | NPC1 promoter act | ELG1 genotox | Rab9 prom act
COc1ccc(-n2nnnc2C2CCN(S(=O)(=O)c3cc(Cl)ccc3OC)CC2)cc1 | – | – | · | · | ·
O=C(N/N=C/c1ccc(OC(=O)c2ccccc2)cc1)c1cccc(O)c1 | – | – | – | – | –
O=C1c2cccnc2C(=O)N1Cc1ccc(S(=O)(=O)N2CCOc3ccccc32)cc1 | · | – | – | – | –
CC(C)CC(=O)Nc1ccc(C(=O)COC(=O)C2CCC2)cc1 | · | 8.5µM | – | – | –
C#CCN(Cc1ccco1)C(=O)c1cc(COc2ccc(F)cc2Cl)on1 | · | ? | – | – | –
CN(C)S(=O)(=O)c1ccc(C(=O)Nc2cc(=O)n(C)c(=O)n2C)cc1 | – | – | – | – | –
Cc1cc(N2CCCCC2)nc2ccc(NC(=O)c3ccc(Br)o3)cc12 | – | – | – | – | –
N/C(=N\OC(=O)c1ccccc1)c1ccccn1 | · | 0.269µM | 1.78µM | ? | 1µM
CCn1c(COc2ccccc2C)nc2ccccc21 | ? | 11µM | – | ? | –
O=C(Nc1ccc(N2CCCC(O)C2)cc1)c1snc2c(=O)[nH]cnc12 (stereo not given) | ? | 2.13µM | – | ? | –
O=C(Nc1cccc(NC(=O)c2cccs2)c1)c1ccco1 | ? | ? | – | – | –
O=C(CCSc1ccccc1)NC1CCCC1 | – | 15µM | – | ? | –
CN(Cc1c(C(=O)N2CCCCCCC2)nc2ccc(Cl)cn12)C1CCOC1 (stereo not given) | · | – | – | – | –
CCCC(=O)Nc1ccc(C)c(O)c1 | – | – | – | – | –
COc1ccc(NC(=O)c2ccccn2)cc1 | 1.58µM | 2.69µM | 0.501µM | ? | ?
O=c1cc(C(F)(F)F)[nH]c2c(C(F)(F)F)cccc12 | – | – | – | – | –
O=C(CSCc1ccccc1)Nc1ccc(F)c(F)c1 | ? | 17µM | – | ? | ?
Cc1cc2cc3c(cc2nc1SCC(=O)N1CCOCC1)OCO3 | · | – | – | – | –
COC(=O)c1c(C)sc(-c2c(-c3ccc4c(c3)OCCO4)[nH]c3c2c(=O)[nH]c(=O)n3C)c1O | · | – | · | · | ·
C=CCc1cc(/C=N/n2cnnc2)cc(OCC)c1O | – | ? | – | – | –
Cc1nn(CC(=O)Nc2ccc(N3CCOCC3)cc2)c(C)c1Br | · | – | – | – | –
CC(C)(C)c1ccc(-c2nc3[nH]c(=O)cc(NC(=O)c4ccco4)n3n2)cc1 | · | 0.43µM | 4µM | ? | 1.1µM
COc1ccc(C(=O)NNC(=S)NC(=O)c2cc(-c3ccccc3)nc3ccccc23)cc1 | – | 12µM | – | – | –
Cc1ccc(NC(=O)Cn2nc(-c3ccco3)ccc2=O)cc1Cl | · | – | – | – | –
O=C(CCN1C(=O)/C(=C\C=C\c2ccccc2)SC1=S)Nc1cccc(C(=O)O)c1 | · | 0.953µM | 3.16µM | ? | ?
SMILES | SMN2 splice up | FLuc counter | NPC1 promoter act | ELG1 genotox | Rab9 prom act
Cc1cccc2c1cnn2C(=O)Nc1ccc(Br)cc1F | · | ? | 0.282µM | – | ?
O=C(O)CC(CC(=O)Nc1ccc(C(=O)O)cc1)c1ccccc1 (stereo not given) | · | – | – | – | –
O=C(Nc1cc(Cl)ccc1Cl)c1ccc(-c2ccccc2)cc1 | – | – | – | – | –
Cn1c(=O)c2sccc2n2c(CCCC(=O)Nc3ccc(Oc4ccc(Cl)cc4)cc3)nnc12 | · | – | · | · | ·
C[C@@](N)(Cc1ccc(O)cc1)C(=O)O | – | · | · | · | ·
Cc1ccc(-c2cnc(NCc3ccc(C(F)(F)F)cc3)n2C)cc1 | – | – | · | · | ·
Cc1ccc(S(=O)(=O)Nc2ccc3cn[nH]c3c2)cc1 | · | – | – | – | –
COc1ccc(Nc2nnc(SCC(=O)NC3CC3)s2)cc1 | · | 19µM | – | – | –
O=C(c1cc2cc(Br)cc(Br)c2oc1=O)N1CCCC1 | – | – | – | – | –
COc1cc(NC(=O)c2ccccc2Cl)ccc1NC(=O)c1ccco1 | 22µM | 11µM | 2.5µM | ? | 2.8µM
O=C(COC(=O)C1CCC1)c1c[nH]c2ccccc12 | · | 11µM | – | – | –
CCN(CC)C(=O)c1csc(Nc2ccc(C)cc2)n1 | · | ? | – | – | –
O=C(Oc1ccccc1Cl)c1cc(-c2ccc3c(c2)OCCO3)on1 | · | 2.7µM | · | · | ·
Cc1ccc(-c2c3c(nc4sc(C(N)=O)c(N)c24)CCC3)cc1 | – | 17µM | – | – | ?
CC1Sc2ccc(S(=O)(=O)N3CCC(C(=O)NCC(C)c4ccccc4)CC3)cc2NC1=O (stereo not given) | · | – | – | – | –
COc1ccccc1/C=N/NC(=O)c1csc(C)c1C | – | 3.38µM | – | – | –
Cc1cc(C(=O)Nc2ccccc2C)c2ccccc2n1 | · | – | – | – | –
Cc1ccc(Cn2nc(C)c(NC(=O)c3cc(-c4ccc(F)cc4)on3)c2C)cc1 | – | – | · | · | ·
COc1cc(Nc2nc(-c3ccccc3)c3cc(C)ccc3n2)cc(OC)c1OC | – | 17µM | – | – | –
O=C(N/N=C/c1cc([N+](=O)[O-])ccc1O)NC12CC3CC(CC(C3)C1)C2 | – | ? | – | 14.6µM | –
CC(C)Cc1nc(N2CCCCC2)c(C#N)c2c1CCC2 | – | – | – | – | –
CCCCCCN1C=CC(=C2C(=O)c3ccccc3C2=O)C=C1 | · | 0.21µM | ? | 0.18µM | 0.11µM
CCOC(=O)c1sc(NC(=O)/C=C/c2c(F)cccc2Cl)nc1C | – | – | – | – | –
CN(Cc1nc(Cc2ccccc2F)no1)CC1(N2CCOCC2)CCCCC1 | · | – | – | – | –
COc1ccccc1CNC(=O)CCc1c(C)nn(-c2ccc(N3CCOCC3)nn2)c1C | · | – | · | · | ·
SMILES | SMN2 splice up | FLuc counter | NPC1 promoter act | ELG1 genotox | Rab9 prom act
COc1ccc(OC)c(/C=C2/Sc3ccccc3C2=O)c1 | · | 9.5µM | – | – | –
COc1ccc(-c2nn(-c3ccccc3)cc2/C=C/C(=O)NCCCn2ccnc2)cc1OC | · | 26.9µM | – | – | –
CCSC1=N/C(=C\c2ccc(C(=O)O)cc2)C(=O)S1 | – | 9.53µM | – | – | –
CCN(CC(=O)Nc1ccccc1OC)C(=O)CSCc1c(C)noc1C | · | – | – | – | –
O=C1C(C2=NC(C(=O)O)C3C(=O)N(c4ccccc4)C(=O)C23)=C(O)c2ccccc21 (stereo not given) | – | 12µM | – | – | –
CCOC(=O)C1CCCN(C(=O)c2cn(C)c3ccc(S(=O)(=O)N4CCCC4)cc3c2=O)C1 (stereo not given) | 11µM | – | – | – | –
C/C(CC(=O)Nc1ccc(Cl)cc1C(F)(F)F)=N\NC(=O)c1cccs1 | · | ? | – | – | –
CCOC(=O)c1sc(Nc2ccc(Br)cc2)nc1C | · | 19µM | – | – | –
CCCCOc1cccc(/C=N/NC(=O)c2csc(C)c2C)c1 | – | 7.57µM | – | – | –
CC1CC(C)CN(C(=O)CN2CCN(Cc3ccc(Cl)cc3)C2=O)C1 (stereo not given) | – | – | – | – | –
O=C(/C=C/c1ccccc1)c1ccc2c(c1)OCO2 | · | 2.1µM | ? | ? | ?
Nc1c(C(=O)N2CCCC2)sc2nc(-c3ccccc3)ccc12 | · | 4.8µM | 2µM | ? | 1.6µM

From PubChem
